Source: PubChem BioAssay AID1159580 (chemical genetic matrix, 2015)
Values joined by “and” are separate entries in the source; they are usually repeats but may differ in a detail not shown here. Equal values may be shown once. Screen size: about 5,500 compounds; about 2,000 (36%) were called active. Not shown: some 18% with an inconclusive outcome. Cut-off read from the data, not from the text of the source: active = normalized growth mostly below about 0.91 (no sharp cut-off); inconclusive = no clear call, values can overlap the other calls; inactive = mostly above about 0.92. The list shows a part of the results.

Test: chemical genetic growth profiling, strain panel (AID 1159580);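 note: tested at 20 µM; growth read once vehicle control cultures reached saturation at 30 °C; 1 = growth at the plate median or of vehicle wells; lower values mean less growth of the strain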
Conditions: S. cerevisiae deletion strains, growth OD

Measured: normalized growth

Oc1cccc2cccnc12
inactive: locus YHR079C, strain IRE1, stronger effect = lower value 0.908 | locus YJR066W, strain TOR1, stronger effect = lower value 0.871
0.165 (active) and 0.93 (inactive): locus YJL095W, strain BCK1, stronger effect = lower value
active: locus YAL021C, strain ccr4, stronger effect = lower value 0.0769 | locus YAL026C, strain drs2, stronger effect = lower value 0.0625 | locus YAL030W, strain snc1, stronger effect = lower value 0.0718 | locus YBL061C, strain skt5, stronger effect = lower value 0.0722 | locus YBR009C, strain hhf1, stronger effect = lower value 0.0681 | locus YBR021W, strain FUR4, stronger effect = lower value 0.0928 | locus YBR023C, strain chs3, stronger effect = lower value 0.076 | locus YBR171W, strain sec66, stronger effect = lower value 0.076 | locus YBR229C, strain ROT2, stronger effect = lower value 0.0533 | locus YBR231C, strain swc5, stronger effect = lower value 0.0897 | locus YBR279W, strain paf1, stronger effect = lower value 0.0618 | locus YCL011C, strain gbp2, stronger effect = lower value 0.0567 | locus YCL016C, strain dcc1, stronger effect = lower value 0.229 | locus YCL029C, strain bik1, stronger effect = lower value 0.738 | locus YCL061C, strain MRC1, stronger effect = lower value 0.064 | locus YCL069W, strain vba3, stronger effect = lower value 0.0627 | locus YCR088W, strain abp1, stronger effect = lower value 0.0593 | locus YDL005C, strain med2, stronger effect = lower value 0.646 | locus YDL035C, strain GPR1, stronger effect = lower value 0.0493 | locus YDL040C, strain nat1, stronger effect = lower value 0.476 | locus YDL074C, strain BRE1, stronger effect = lower value 0.0979 | locus YDL101C, strain DUN1, stronger effect = lower value 0.869 | locus YDL134C, strain PPH21, stronger effect = lower value 0.0515 | locus YDL185W, strain tfp1, stronger effect = lower value 0.0598 | locus YDL192W, strain arf1, stronger effect = lower value 0.0601 | locus YDR001C, strain nth1, stronger effect = lower value 0.0574 | locus YDR069C, strain doa4, stronger effect = lower value 0.0712 | locus YDR101C, strain arx1, stronger effect = lower value 0.375 | locus YDR137W, strain rgp1, stronger effect = lower value 0.0843 | locus YDR159W, strain sac3, stronger effect = lower value 0.616 | locus YDR162C, strain NBP2, stronger effect = lower value 0.0547 | locus YDR195W, strain ref2 0.117 | locus YDR297W, strain sur2, stronger effect = lower value 0.0588 | locus YDR318W, strain mcm21, stronger effect = lower value 0.0646 | locus YDR334W, strain swr1, stronger effect = lower value 0.0621 | locus YDR335W, strain msn5, stronger effect = lower value 0.0595 | locus YDR388W, stronger effect = lower value 0.0582 | locus YDR392W, strain spt3, stronger effect = lower value 0.0932 | locus YDR502C, strain sam2, stronger effect = lower value 0.0651 | locus YEL003W, strain gim4, stronger effect = lower value 0.0548 | locus YEL037C, strain rad23, stronger effect = lower value 0.0582 | locus YEL061C, strain CIN8 (second series), stronger effect = lower value 0.0606 | locus YEL061C, strain CIN8, stronger effect = lower value 0.0683 | locus YER015W, strain faa2, stronger effect = lower value 0.0643 | locus YER016W, strain bim1, stronger effect = lower value 0.0729 | locus YER110C, stronger effect = lower value 0.107 | locus YER111C, strain swi4, stronger effect = lower value 0.0869 | locus YER155C, strain BEM2 (second series), stronger effect = lower value 0.0885 | locus YER155C, strain BEM2, stronger effect = lower value 0.503 | locus YER167W, strain BCK2, stronger effect = lower value 0.0575 | locus YFR010W, strain ubp6, stronger effect = lower value 0.0669 | locus YGL078C, strain dbp3, stronger effect = lower value 0.0567 | locus YGL086W, strain mad1, stronger effect = lower value 0.0544 | locus YGL167C, strain pmr1, stronger effect = lower value 0.113 | locus YGL173C, strain kem1, stronger effect = lower value 0.07 | locus YGL227W, strain vid30, stronger effect = lower value 0.0635 | locus YGL240W, strain doc1, stronger effect = lower value 0.0777 | locus YGL248W, strain PDE1, stronger effect = lower value 0.0532 | locus YGL253W, strain hxk2, stronger effect = lower value 0.0539 | locus YGR135W, strain pre9, stronger effect = lower value 0.0644 | locus YGR252W, strain gcn5, stronger effect = lower value 0.152 | locus YHR013C, strain ard1, stronger effect = lower value 0.105 | locus YHR027C, strain rpn1, stronger effect = lower value 0.0611 | locus YHR079C, strain IRE1 (second series), stronger effect = lower value 0.0905 | locus YHR094C, strain hxt1, stronger effect = lower value 0.0596 | locus YHR129C, strain ARP1, stronger effect = lower value 0.576 | locus YHR142W, strain chs7, stronger effect = lower value 0.0731 | locus YHR200W, strain rpn10, stronger effect = lower value 0.0598 | locus YIL066C, strain RNR3, stronger effect = lower value 0.156 | locus YIL073C, strain SPO22, stronger effect = lower value 0.0972 | locus YIL125W, strain kgd1, stronger effect = lower value 0.0587 | locus YIR030C, strain dcg1, stronger effect = lower value 0.0603 | locus YJL092W, strain hpr5, stronger effect = lower value 0.058 | locus YJL095W, strain BCK1 (second series), stronger effect = lower value 0.09 | locus YJL115W, strain asf1, stronger effect = lower value 0.0712 | locus YJL129C, strain trk1, stronger effect = lower value 0.0863 | locus YJL134W, strain LCB3, stronger effect = lower value 0.388 | locus YJL154C, strain vps35, stronger effect = lower value 0.0589 | locus YJL164C, strain tpk1, stronger effect = lower value 0.0791 | locus YJL166W, strain qcr8, stronger effect = lower value 0.0604 | locus YJL168C, strain set2, stronger effect = lower value 0.0577 | locus YJL187C, strain SWE1 (second series), stronger effect = lower value 0.057 | locus YJL187C, strain SWE1, stronger effect = lower value 0.101 | locus YJR043C, strain POL32, stronger effect = lower value 0.0576
0.0533 (active) and 0.903 (inactive): locus YHR030C, strain SLT2, stronger effect = lower value
